Values joined by “and” are separate entries in the source; they are usually repeats but may differ in a detail not shown here. Identical values can stand only once. About 79,000 compounds went through this panel and 15% of them were active in at least one assay; those are over-represented in the sample as a whole. Some structures have more than one record in an assay (separate samples or runs), and their calls can disagree. Active and inactive are the calls of the source. Rule as the data show it: active = growth inhibition above about 70%; inactive = the rest.

Test [1] in a line: NCI Yeast Anticancer Drug Screen. Data for the rad50 strain (AID 155).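 Also: 0% = growth of vehicle-only cultures of the same strain.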 The conditions noted are these: S. cerevisiae rad50 strain growth inhibition; at 50.0 µM; stronger effect = higher value. The essentials: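 Yeast carrying a defined DNA repair defect were exposed to test compounds, and growth was compared with vehicle-treated controls to give percent inhibition.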
The nature of test [2]: NCI Yeast Anticancer Drug Screen. Data for the mec2-1 strain (AID 157). The conditions noted are these: S. cerevisiae mec2-1 strain, at 50.0 µM, stronger effect = higher value. Summed up:
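Growth inhibition is read against vehicle-treated controls after compound exposure of the mec2-1 yeast strain, which is defective in DNA damage repair or cell cycle control.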

Test [3] in a line: NCI Yeast Anticancer Drug Screen. Data for the sgs1 mgt1 strain (AID 161).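 Also: 0% = growth of cultures given vehicle only.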 The conditions noted are these: S. cerevisiae sgs1 mgt1 strain, at 50.0 µM, stronger effect = higher value. Summed up: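 Percent growth inhibition was derived by comparing compound-exposed mutant yeast with vehicle-exposed cultures. The strain carries alterations in DNA damage repair.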
The nature of test [4]: NCI Yeast Anticancer Drug Screen. Data for the cln2 rad14 strain (AID 165).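 Also: 0% = growth equal to vehicle treated cultures.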 The conditions noted are these: S. cerevisiae cln2 rad14 strain, at 50.0 µM, stronger effect = higher value. The essentials:
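Growth inhibition, relative to vehicle-treated controls, is the read-out. The test organism is a yeast strain with defined genetic alterations, cln2 rad14.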

Test [5] in a line: NCI Yeast Anticancer Drug Screen. Data for the bub3 strain (AID 167). The conditions noted are these: S. cerevisiae bub3 mutant strain, at 50.0 µM, stronger effect = higher value. The essentials:
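Compounds were applied to a genetically altered yeast strain carrying a cell-cycle control defect. Growth inhibition was scored against vehicle-treated controls.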

Test [6] is described as follows: NCI Yeast Anticancer Drug Screen. Data for the mlh1 rad18 strain (AID 175). Conditions: S. cerevisiae mlh1 rad18 strain growth inhibition; at 50.0 µM; stronger effect = higher value. The essentials:
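Cells of a genetically altered yeast strain, deficient in DNA damage repair, were treated with compound. Their growth was then compared with that of vehicle-treated cultures to give inhibition.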

In the case of `COC(=O)C(C)NC(=O)c1c2nc3c(C(=O)NC(C)C(=O)OC)ccc(C)c3oc-2c(C)c(=O)c1N` (stereo unspecified), the growth inhibition in test [1] is 2.9% (inactive) and 13.8% (inactive); in test [2], 14.7% (inactive) and -7.2% (inactive); in test [3], 0.1% (inactive) and -14.9% (inactive); in test [4], 22% (inactive) and 15% (inactive); in test [5], 7.25% (inactive) and -4.65% (inactive); in test [6], 29.1% (inactive) and -4.85% (inactive).

Consider `O=C1NC(=O)C(=Nc2c(O)[nH]c(=O)[nH]c2=O)C(=O)N1`, for which the growth inhibition in test [1] is 2.65% (inactive) and -11% (inactive); in test [2], -11.9% (inactive) and -14.3% (inactive); in test [3], 2.3% (inactive) and -10.6% (inactive); in test [4], -25.2% (inactive) and -31.8% (inactive); in test [5], 1.1% (inactive) and 16.6% (inactive); in test [6], 12.1% (inactive) and -13.1% (inactive).

`CN(C)CC1CC(=O)C(CN(C)C)CC1=O` (stereo unspecified): the growth inhibition is 7.35% (inactive) and -5.3% (inactive) in test [1]; 1.85% (inactive) and -5.7% (inactive) in test [2]; -10.1% (inactive) and -21.7% (inactive) in test [3]; 4% (inactive) and -37.1% (inactive) in test [4]; -7.45% (inactive) and -15.6% (inactive) in test [5]; 18.6% (inactive) and -8.8% (inactive) in test [6].

Take `Oc1ccccc1-c1nc2ccccc2o1`: the growth inhibition in test [1] was 4.85% (inactive) and 8.3% (inactive); in test [2], -10.8% (inactive) and -25.2% (inactive); in test [3], -13.8% (inactive) and 7.15% (inactive); in test [4] it was -6.75% (inactive) and 1.4% (inactive); in test [5], 1.05% (inactive) and 24.3% (inactive); in test [6], 3.6% (inactive) and 0.9% (inactive).

For `COc1ccc(-c2cc(-c3ccco3)c(C#N)c(=O)n2C2OC(COC(C)=O)C(OC(C)=O)C(OC(C)=O)C2OC(C)=O)cc1` (stereo unspecified), the growth inhibition in test [1] was 8.3% (inactive) and -23% (inactive); in test [2], 12.3% (inactive) and 1.9% (inactive); in test [3], 23.9% (inactive) and 4% (inactive); in test [4], 42.2% (inactive) and 8.8% (inactive); in test [5], 16.8% (inactive) and -2.2% (inactive); in test [6], 11.1% (inactive) and -19.1% (inactive).

As for `COc1cc(NCCCNc2c3ccc(Cl)cc3nc3ccc(OC)cc23)c2ncccc2c1`, the growth inhibition was -3.5% (inactive) and 79.2% (active) in test [1]; -13.9% (inactive) and 24% (inactive) in test [2]; 8.15% (inactive) and 70% (active) in test [3]; -0.35% (inactive) and 54.1% (inactive) in test [4]; -18.2% (inactive) and 50.2% (inactive) in test [5]; -4.6% (inactive) and 85.9% (active) in test [6].

For `c1ccc([P+](Cc2ccccc2C[P+](c2ccccc2)(c2ccccc2)c2ccccc2)(c2ccccc2)c2ccccc2)cc1`, the growth inhibition in test [1] was -15% (inactive) and 20.1% (inactive); in test [2], -20.9% (inactive) and 6.8% (inactive); in test [3], -5.3% (inactive) and 7.25% (inactive); in test [4] it was -8.25% (inactive) and 14.8% (inactive); in test [5] it was 1.6% (inactive) and 7.8% (inactive); in test [6], -50% (inactive) and 12.3% (inactive).

In the case of `COC1OC2COCOC2C(O)C1O` (stereo unspecified), the growth inhibition is 16.4% (inactive) and 11.6% (inactive) in test [1]; 17.1% (inactive) and 7.85% (inactive) in test [2]; 10.9% (inactive) and 1.8% (inactive) in test [3]; -53.6% (inactive) and -34.5% (inactive) in test [4]; 14.9% (inactive) and 8.8% (inactive) in test [5]; -4.9% (inactive) and 5.65% (inactive) in test [6].

Turning to `COC1C(C)OCOC2COCOC21` (stereo unspecified), the growth inhibition was 17.4% (inactive) and -6.3% (inactive) in test [1]; 2.2% (inactive) and -13.2% (inactive) in test [2]; 4.15% (inactive) and -8.6% (inactive) in test [3]; 0.5% (inactive) and -19.8% (inactive) in test [4]; 9.05% (inactive) and -3.8% (inactive) in test [5]; 7.4% (inactive) and -0.45% (inactive) in test [6].

`COc1cc2c(cc1OC)C(=O)C1COC(=O)C1C2` (stereo unspecified): the growth inhibition in test [1] is -17% (inactive) and 0.6% (inactive); in test [2], -18.8% (inactive) and -11.5% (inactive); in test [3] it was -8.7% (inactive) and 14.8% (inactive); in test [4], -11.9% (inactive) and 5.05% (inactive); in test [5] it was -6.2% (inactive) and -4.85% (inactive); in test [6] it was 0.55% (inactive) and 12.2% (inactive).

In the case of `CC1CCC2(OC1)OC1CC3C4CCC5CC(O)CCC5(C)C4CCC3(C)C1C2C` (stereo unspecified), the growth inhibition in test [1] was 22.4% (inactive) and -15.3% (inactive); in test [2] it was -29.8% (inactive) and -19.3% (inactive); in test [3], 2.45% (inactive) and -24.1% (inactive); in test [4], 7.15% (inactive) and 0.8% (inactive); in test [5], 9.4% (inactive) and -9.1% (inactive); in test [6], 26.8% (inactive) and -12.7% (inactive).

As to `O=C(c1ccco1)C(O)c1ccco1` (stereo unspecified), the growth inhibition in test [1] was 18.4% (inactive) and -8.55% (inactive); in test [2], -12.6% (inactive) and -3.75% (inactive); in test [3], 1.55% (inactive) and 11.1% (inactive); in test [4], 3.95% (inactive) and -7.7% (inactive); in test [5], 15.7% (inactive) and 1.55% (inactive); in test [6] it was -0.05% (inactive) and -12.2% (inactive).

Take `O=C(CC(=O)Nc1ccccc1)Nc1ccccc1`: the growth inhibition was -3.55% (inactive) and 32.1% (inactive) in test [1]; -21% (inactive) and 0.2% (inactive) in test [2]; -5.95% (inactive) and 23.4% (inactive) in test [3]; 8.5% (inactive) and 5.5% (inactive) in test [4]; -28.6% (inactive) and -1.65% (inactive) in test [5]; -5.55% (inactive) and 20.8% (inactive) in test [6].

In the case of `CCCCCCC1OCC(COC)O1` (stereo unspecified), the growth inhibition is 5.25% (inactive) and 2.25% (inactive) in test [1]; -3.1% (inactive) and -10.5% (inactive) in test [2]; -1.9% (inactive) and -11.1% (inactive) in test [3]; -4.55% (inactive) and 6% (inactive) in test [4]; 0.5% (inactive) and -2.35% (inactive) in test [5]; -2.45% (inactive) and -10.2% (inactive) in test [6].

As to `O=C1NC(CCCl)C(=O)NC1CCCl` (stereo unspecified), the growth inhibition is 1.6% (inactive) and -0.7% (inactive) in test [1]; -2.05% (inactive) and 4.55% (inactive) in test [2]; -16.1% (inactive) and -3.55% (inactive) in test [3]; -10.2% (inactive) and -7.55% (inactive) in test [4]; -1.45% (inactive) and 2.4% (inactive) in test [5]; 1.6% (inactive) and -1.35% (inactive) in test [6].

Turning to `CC(CCC(=O)O)(c1ccc(O)cc1)c1ccc(O)cc1`, the growth inhibition in test [1] was 10.4% (inactive) and -8.8% (inactive); in test [2] it was -0.85% (inactive) and -15.6% (inactive); in test [3] it was -12.8% (inactive) and -51.6% (inactive); in test [4], -44.4% (inactive) and -33.4% (inactive); in test [5], -2.7% (inactive) and -17.2% (inactive); in test [6] it was 22.8% (inactive) and -15.6% (inactive).

Take `O=P(O)(O)Oc1ccccc1`: the growth inhibition in test [1] was -10.4% (inactive) and -8.3% (inactive); in test [2], -6.25% (inactive) and 6.05% (inactive); in test [3], -16.7% (inactive) and 6.55% (inactive); in test [4], -9.8% (inactive) and -9.95% (inactive); in test [5] it was -0.05% (inactive) and -3.3% (inactive); in test [6], -12.1% (inactive) and 9.2% (inactive).

With `O=C1CC(=P(c2ccccc2)(c2ccccc2)c2ccccc2)C(=O)N1c1ccccc1`, the growth inhibition is -24.2% (inactive) and 22.2% (inactive) in test [1]; -15.6% (inactive) and -12% (inactive) in test [2]; -7.95% (inactive) and 42.8% (inactive) in test [3]; 5.05% (inactive) and 33.2% (inactive) in test [4]; -9.45% (inactive) and 10.2% (inactive) in test [5]; -12.8% (inactive) and 21.6% (inactive) in test [6].

In the case of `C/C(=N\O)c1ccccc1`, the growth inhibition in test [1] is -11.2% (inactive) and 18.9% (inactive); in test [2], -20.4% (inactive) and -5.5% (inactive); in test [3] it was -3.5% (inactive) and 13% (inactive); in test [4], 2.8% (inactive) and -13.4% (inactive); in test [5], 8.3% (inactive) and -2.6% (inactive); in test [6], -19.9% (inactive) and 14.5% (inactive).

Take `CC(C(=O)O)C(=O)O.[NH-]C1CCCCC1[NH-].[Pt+2]`: the growth inhibition in test [1] was 8.5% (inactive) and 16.2% (inactive); in test [2], 6.7% (inactive) and 5.2% (inactive); in test [3], -11.1% (inactive) and -3.45% (inactive); in test [4], 11.2% (inactive) and -0.05% (inactive); in test [5], 20.4% (inactive) and 21.3% (inactive); in test [6], 32.3% (inactive) and 34.4% (inactive).

For `CC(=O)c1c(-c2ccc(Cl)cc2)c(C#N)c(=S)n(C2OC(CO)C(O)C(O)C2O)c1-c1ccccc1` (stereo unspecified), the growth inhibition was 5.1% (inactive) and 4.5% (inactive) in test [1]; 1.95% (inactive) and 6.1% (inactive) in test [2]; 28.1% (inactive) and 34.5% (inactive) in test [3]; 33.1% (inactive) and -7.6% (inactive) in test [4]; -2.95% (inactive) and 39.5% (inactive) in test [5]; 56.6% (inactive) and 15.9% (inactive) in test [6].

The values above are taken from PubChem BioAssay (NCI).
